# Data: ChEMBL document CHEMBL2218924, “A broad activity screen in support of a chemogenomic map for kinase signalling research and drug discovery” (Biochem J, 2013)
# Legend:
# [1] = target: T1, Ephrin type-A receptor 3 (Homo sapiens) (UniProt P29320); conditions: at 10 µM
# T1 sequence (whole entry): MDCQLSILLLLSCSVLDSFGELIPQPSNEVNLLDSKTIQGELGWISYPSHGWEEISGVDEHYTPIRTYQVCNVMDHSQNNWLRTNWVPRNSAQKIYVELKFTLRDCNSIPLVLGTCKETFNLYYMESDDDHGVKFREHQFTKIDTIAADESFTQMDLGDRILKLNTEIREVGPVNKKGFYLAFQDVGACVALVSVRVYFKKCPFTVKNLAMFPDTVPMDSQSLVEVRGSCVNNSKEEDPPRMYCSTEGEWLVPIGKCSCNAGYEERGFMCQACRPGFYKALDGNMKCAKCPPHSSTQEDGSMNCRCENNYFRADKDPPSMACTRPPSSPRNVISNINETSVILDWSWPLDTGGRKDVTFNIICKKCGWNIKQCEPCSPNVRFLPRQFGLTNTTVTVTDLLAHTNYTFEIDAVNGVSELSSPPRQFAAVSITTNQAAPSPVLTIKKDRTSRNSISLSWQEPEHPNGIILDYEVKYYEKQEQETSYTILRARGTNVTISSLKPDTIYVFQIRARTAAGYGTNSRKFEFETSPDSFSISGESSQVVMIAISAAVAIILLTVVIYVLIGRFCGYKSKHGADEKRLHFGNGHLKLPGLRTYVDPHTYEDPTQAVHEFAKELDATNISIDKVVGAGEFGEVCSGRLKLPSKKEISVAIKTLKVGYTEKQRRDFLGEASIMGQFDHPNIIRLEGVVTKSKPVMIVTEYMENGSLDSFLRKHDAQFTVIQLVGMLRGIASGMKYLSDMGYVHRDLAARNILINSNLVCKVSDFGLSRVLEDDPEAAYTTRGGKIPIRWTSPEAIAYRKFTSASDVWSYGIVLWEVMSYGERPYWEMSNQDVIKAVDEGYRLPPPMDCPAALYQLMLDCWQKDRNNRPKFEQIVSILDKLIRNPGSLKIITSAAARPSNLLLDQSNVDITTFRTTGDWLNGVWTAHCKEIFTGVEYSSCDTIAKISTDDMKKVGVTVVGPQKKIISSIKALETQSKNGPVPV
# [2] = target: Ephrin type-A receptor 4 (Homo sapiens) (UniProt P54764); conditions: at 1 µM
# [3] = target: Ephrin type-A receptor 4 (Homo sapiens) (UniProt P54764); conditions: at 10 µM
# [4] = target: Ephrin type-A receptor 5 (Homo sapiens) (UniProt P54756); conditions: at 1 µM
# [5] = target: Ephrin type-A receptor 5 (Homo sapiens) (UniProt P54756); conditions: at 10 µM
# [6] = target: Ephrin type-A receptor 7 (Homo sapiens) (UniProt Q15375); conditions: at 1 µM
# [7] = target: Ephrin type-A receptor 7 (Homo sapiens) (UniProt Q15375); conditions: at 10 µM
# [8] = target: T2, Ephrin type-A receptor 8 (Homo sapiens) (UniProt P29322); conditions: at 1 µM
# T2 sequence (whole entry): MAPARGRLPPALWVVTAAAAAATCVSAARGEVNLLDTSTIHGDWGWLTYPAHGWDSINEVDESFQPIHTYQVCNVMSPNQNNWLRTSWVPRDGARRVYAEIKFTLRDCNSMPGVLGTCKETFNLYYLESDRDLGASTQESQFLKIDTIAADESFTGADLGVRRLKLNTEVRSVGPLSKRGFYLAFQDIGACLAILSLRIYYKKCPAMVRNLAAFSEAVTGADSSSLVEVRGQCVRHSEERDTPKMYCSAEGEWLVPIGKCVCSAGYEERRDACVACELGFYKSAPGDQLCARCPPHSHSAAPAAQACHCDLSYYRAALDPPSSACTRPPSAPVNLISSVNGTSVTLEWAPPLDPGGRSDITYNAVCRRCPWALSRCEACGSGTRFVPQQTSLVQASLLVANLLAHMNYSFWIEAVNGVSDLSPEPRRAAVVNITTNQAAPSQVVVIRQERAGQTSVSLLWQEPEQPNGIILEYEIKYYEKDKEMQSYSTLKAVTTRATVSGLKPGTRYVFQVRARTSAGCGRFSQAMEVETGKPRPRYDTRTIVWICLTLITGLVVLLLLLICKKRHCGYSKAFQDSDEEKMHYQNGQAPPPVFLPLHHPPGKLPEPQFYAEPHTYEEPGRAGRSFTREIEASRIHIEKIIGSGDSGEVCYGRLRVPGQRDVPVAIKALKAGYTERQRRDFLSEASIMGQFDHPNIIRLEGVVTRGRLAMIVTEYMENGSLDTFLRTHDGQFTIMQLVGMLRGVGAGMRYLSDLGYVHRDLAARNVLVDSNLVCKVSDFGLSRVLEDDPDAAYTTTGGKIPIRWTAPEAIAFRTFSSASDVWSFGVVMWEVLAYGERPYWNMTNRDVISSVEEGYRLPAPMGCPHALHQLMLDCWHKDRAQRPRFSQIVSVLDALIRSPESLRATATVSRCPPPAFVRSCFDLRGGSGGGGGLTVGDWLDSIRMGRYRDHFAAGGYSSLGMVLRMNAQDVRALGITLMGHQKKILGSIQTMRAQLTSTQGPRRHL
# [9] = target: T2, Ephrin type-A receptor 8 (Homo sapiens); conditions: at 10 µM
# [10] = target: T3, Ephrin type-B receptor 1 (Homo sapiens) (UniProt P54762); conditions: at 1 µM
# T3 sequence (whole entry): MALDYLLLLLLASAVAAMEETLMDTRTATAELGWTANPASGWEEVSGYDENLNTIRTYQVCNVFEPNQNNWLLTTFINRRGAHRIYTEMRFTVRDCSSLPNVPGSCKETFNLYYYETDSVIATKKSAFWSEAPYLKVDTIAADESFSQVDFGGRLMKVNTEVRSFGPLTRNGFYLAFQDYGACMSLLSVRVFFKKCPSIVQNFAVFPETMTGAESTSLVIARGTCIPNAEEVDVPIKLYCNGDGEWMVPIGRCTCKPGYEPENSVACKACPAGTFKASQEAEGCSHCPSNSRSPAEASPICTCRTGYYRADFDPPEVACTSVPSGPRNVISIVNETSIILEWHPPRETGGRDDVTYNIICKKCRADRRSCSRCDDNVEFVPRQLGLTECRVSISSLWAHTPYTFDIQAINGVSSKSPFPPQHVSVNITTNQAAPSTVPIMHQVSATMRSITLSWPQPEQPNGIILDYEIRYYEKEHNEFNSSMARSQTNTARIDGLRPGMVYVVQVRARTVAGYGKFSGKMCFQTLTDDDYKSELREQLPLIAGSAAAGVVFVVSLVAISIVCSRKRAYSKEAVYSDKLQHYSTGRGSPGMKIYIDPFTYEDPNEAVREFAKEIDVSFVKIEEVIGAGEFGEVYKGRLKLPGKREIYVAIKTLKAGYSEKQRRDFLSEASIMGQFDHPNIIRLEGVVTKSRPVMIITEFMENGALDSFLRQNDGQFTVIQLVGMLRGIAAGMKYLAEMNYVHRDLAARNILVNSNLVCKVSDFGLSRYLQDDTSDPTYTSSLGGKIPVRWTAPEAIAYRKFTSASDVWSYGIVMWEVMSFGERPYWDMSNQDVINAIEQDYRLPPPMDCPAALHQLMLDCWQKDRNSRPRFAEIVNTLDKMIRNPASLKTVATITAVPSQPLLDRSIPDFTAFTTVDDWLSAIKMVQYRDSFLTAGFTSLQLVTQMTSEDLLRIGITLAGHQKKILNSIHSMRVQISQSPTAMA
# Chain of Ephrin type-A receptor 4 (Homo sapiens) (P54764 whole entry): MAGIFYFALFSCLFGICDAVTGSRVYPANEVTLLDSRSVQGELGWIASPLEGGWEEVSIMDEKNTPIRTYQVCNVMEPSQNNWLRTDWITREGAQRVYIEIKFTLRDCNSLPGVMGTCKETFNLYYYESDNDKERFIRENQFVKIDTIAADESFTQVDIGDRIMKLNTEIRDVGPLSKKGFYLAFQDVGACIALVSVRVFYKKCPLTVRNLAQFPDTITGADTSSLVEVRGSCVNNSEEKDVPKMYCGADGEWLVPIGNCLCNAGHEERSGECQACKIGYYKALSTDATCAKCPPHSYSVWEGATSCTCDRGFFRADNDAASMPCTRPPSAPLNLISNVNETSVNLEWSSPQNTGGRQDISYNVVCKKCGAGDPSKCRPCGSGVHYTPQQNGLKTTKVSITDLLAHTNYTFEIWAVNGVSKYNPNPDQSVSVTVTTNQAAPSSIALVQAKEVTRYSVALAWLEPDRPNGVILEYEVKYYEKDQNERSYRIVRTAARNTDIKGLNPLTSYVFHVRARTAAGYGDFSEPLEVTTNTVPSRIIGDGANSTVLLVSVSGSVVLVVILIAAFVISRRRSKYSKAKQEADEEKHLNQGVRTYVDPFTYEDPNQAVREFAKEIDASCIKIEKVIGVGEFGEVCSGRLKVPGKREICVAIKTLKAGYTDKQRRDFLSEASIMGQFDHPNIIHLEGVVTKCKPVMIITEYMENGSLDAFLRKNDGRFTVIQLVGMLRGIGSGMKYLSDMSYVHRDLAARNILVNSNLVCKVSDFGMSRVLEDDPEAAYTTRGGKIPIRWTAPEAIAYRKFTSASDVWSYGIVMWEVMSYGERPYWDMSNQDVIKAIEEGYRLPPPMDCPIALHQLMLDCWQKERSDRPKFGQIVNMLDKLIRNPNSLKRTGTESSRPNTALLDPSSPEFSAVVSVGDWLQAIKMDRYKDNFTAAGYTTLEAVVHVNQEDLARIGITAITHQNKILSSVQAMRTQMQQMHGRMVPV
# Chain of Ephrin type-A receptor 7 (Homo sapiens) (Q15375 28-998 limits assumed): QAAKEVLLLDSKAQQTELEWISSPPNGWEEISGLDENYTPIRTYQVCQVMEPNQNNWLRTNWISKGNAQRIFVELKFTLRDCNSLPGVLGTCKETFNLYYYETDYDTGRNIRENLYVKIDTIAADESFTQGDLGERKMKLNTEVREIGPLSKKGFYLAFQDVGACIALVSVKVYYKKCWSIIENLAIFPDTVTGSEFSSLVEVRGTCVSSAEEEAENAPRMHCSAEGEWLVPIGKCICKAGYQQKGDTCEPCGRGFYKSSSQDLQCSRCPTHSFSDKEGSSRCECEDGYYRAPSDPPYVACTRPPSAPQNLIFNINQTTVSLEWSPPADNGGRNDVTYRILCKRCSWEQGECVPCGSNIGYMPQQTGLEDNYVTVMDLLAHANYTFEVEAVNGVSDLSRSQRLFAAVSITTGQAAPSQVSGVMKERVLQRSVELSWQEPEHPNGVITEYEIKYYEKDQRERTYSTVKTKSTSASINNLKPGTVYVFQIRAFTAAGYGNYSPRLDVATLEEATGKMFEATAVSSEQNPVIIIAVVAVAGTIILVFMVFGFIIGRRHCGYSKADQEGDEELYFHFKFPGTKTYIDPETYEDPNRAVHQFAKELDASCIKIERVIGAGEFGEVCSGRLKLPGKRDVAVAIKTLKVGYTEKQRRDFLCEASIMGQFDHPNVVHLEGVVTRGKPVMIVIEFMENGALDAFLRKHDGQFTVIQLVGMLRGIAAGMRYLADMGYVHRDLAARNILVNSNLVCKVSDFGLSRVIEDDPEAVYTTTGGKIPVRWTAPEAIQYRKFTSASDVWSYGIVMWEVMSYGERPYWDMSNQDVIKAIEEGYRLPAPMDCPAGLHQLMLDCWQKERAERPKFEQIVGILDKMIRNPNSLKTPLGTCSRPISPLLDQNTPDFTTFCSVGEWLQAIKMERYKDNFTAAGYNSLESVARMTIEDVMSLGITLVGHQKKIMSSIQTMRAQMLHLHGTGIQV
# Chain of Ephrin type-A receptor 5 (Homo sapiens) (P54756 whole entry): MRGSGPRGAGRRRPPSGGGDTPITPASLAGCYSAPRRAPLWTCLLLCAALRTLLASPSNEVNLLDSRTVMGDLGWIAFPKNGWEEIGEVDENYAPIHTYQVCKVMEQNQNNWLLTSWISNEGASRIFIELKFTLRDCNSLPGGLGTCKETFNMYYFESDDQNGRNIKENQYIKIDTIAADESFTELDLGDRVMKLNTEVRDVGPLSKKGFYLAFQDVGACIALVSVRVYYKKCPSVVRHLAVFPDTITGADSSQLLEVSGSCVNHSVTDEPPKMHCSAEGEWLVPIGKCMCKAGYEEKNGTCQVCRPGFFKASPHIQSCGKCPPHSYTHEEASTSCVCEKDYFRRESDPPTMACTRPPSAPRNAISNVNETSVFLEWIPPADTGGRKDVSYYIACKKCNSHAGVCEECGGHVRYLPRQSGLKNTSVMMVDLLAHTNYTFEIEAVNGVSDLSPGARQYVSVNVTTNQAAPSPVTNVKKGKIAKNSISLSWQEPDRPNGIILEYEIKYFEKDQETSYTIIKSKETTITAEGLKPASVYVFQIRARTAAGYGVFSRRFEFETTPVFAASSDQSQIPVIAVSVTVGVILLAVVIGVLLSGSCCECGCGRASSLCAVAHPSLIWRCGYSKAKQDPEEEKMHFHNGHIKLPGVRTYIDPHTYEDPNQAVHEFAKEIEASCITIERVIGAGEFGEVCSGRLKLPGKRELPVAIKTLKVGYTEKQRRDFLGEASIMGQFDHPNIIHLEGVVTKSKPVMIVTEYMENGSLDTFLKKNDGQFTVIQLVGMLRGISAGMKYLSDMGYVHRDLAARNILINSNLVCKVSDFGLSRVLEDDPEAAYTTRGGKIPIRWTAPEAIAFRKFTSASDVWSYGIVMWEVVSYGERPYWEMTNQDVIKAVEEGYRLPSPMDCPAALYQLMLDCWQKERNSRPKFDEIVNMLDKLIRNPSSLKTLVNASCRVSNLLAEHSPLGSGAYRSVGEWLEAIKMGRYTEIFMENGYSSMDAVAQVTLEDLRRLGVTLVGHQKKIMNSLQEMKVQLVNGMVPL
smiles,measurement,setting,value
COc1cccc(-c2cc(=O)c3ccccc3o2)c1N,residual activity,[1],108%
same,residual activity,[2],109%
same,residual activity,[3],108%
same,residual activity,[4],118%
same,residual activity,[5],96%
same,residual activity,[6],98%
same,residual activity,[7],97%
same,residual activity,[8],105%
same,residual activity,[9],104%
same,residual activity,[10],118%
